# The full list was thinned out, with hits kept by preference.
# RECQ1 helicase = inhibitors of human RECQ1 DNA helicase; Potency, µM (doses to about 57.3 µM), without a hit: at the highest dose activity, negative = inhibition, hits mostly inhibitors; RECQ1 DNA unwinding, red fluorescence kinetic read; 0.54% of 240,000 active; P46063;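 also: plate controls were vehicle for no effect and no enzyme for full effect; nearly all actives have a fitted effect of over 30% in size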
#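 50 nM RECQ1T1 preincubated 15 min with compound in Tris pH 8.0 buffer with MgCl2, DTT, Tween-20 and 2.5 ug/ml poly(dI-dC); started with 200 nM TAMRA/BHQ-2 forked duplex and 2 mM ATP. Unwinding read as fluorescence (525/598 nm), two reads 2 h apart.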
# JMJD2E inh = JMJD2E (human) inhibition | B2RXH2 | AID 2147 | JMJD2E catalytic domain, FDH-coupled NADH fluorescence (FDH is formaldehyde dehydrogenase) | 1.6% of 230,000 active | Potency, µM (top dose mostly 57.1 µM), for inactives: at the highest dose activity change, negative = inhibition, usual class: inhibitors; active = well fitted inhibition curve with a large enough effect, not every such curve was filed as active; inconclusive = small, poorly fitted or top-dose-only effect, or another doubt; inactive = no such curve, though single readings can be large or run the other way;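 also: 0% = wells with enzyme and -100% = buffer wells without enzyme; nearly all actives have a fitted effect of over 50% in size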
# Target sequence (B2RXH2 1-337 limits assumed): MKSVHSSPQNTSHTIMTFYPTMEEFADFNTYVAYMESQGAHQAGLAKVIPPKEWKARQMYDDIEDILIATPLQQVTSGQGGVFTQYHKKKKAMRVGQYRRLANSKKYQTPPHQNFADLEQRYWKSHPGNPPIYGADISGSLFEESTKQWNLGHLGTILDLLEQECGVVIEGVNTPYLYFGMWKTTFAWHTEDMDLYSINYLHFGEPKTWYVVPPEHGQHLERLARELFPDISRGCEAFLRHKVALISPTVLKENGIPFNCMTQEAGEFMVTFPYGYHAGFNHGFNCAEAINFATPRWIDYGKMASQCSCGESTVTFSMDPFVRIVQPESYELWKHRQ
# L3MBTL1 inh = inhibitors of human L3MBTL1; AID 485360; AlphaScreen L3MBTL1–H3K9me1 peptide binding; Potency, µM (series often up to 57.1 µM), without a hit: at the highest dose activity, negative = inhibition, hits mostly inhibitors; 0.66% of 230,000 active; Q9Y468; also: nearly all actives have a fitted effect of over 60% in size
#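 AlphaScreen assay: L3MBTL1 (50 nM final) was preincubated 30 min at room temperature with biotinylated H3(1-15)K9me1 peptide (75 nM final), then 30 min with library compounds; streptavidin donor and nickel chelate acceptor beads (10 ug/mL final) added, 30 min dark.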
# APE1 inh-1 = blocks human APE1 abasic DNA cleavage; Potency, µM (titrated, usually from 65.8 µM), without a hit: top-dose activity change, negative = inhibition, hits mostly inhibitors; recombinant APE1, TAMRA/BHQ-2 abasic DNA cleavage fluorescence; 0.35% of 350,000 active; P27695;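 also: plate controls were vehicle for no effect and reference inhibitor for full effect; nearly all actives have a fitted effect of over 55% in size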
# Target sequence (P27695 whole entry, looked up): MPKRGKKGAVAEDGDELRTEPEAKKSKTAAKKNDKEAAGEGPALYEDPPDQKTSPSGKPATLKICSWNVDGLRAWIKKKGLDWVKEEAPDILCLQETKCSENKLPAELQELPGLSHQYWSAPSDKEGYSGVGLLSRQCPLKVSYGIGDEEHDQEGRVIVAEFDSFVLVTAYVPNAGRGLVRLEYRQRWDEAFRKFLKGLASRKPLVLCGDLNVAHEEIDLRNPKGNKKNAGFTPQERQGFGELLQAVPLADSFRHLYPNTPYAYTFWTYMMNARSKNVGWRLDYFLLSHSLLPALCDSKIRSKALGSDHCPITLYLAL
#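 Endonuclease cleavage of a quenched abasic-site DNA duplex (50 nM) by APE1 (0.75 nM) was tracked by TAMRA dequenching. Compounds were preincubated with enzyme 15 min at room temperature; data normalized to buffer-only and DMSO wells plus NSC13755 control.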
# BLM inh = inhibitors of human Bloom syndrome helicase BLM. recombinant BLM DNA unwinding, fluorescence dequenching. Potency, µM (doses to about 56.1 µM), inactives show at the top dose activity change, negative = inhibition, hits mostly inhibitors. 0.2% of 350,000 active. AID 2528;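 also: plate controls were vehicle for no effect and no enzyme for full effect; nearly all actives have a fitted effect of over 35% in size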
# APE1 dye cs = displaces fluorescent dye from DNA, flagging APE1 artifacts; shares compounds with APE1 inh-1; DNA fluorescent dye displacement counterscreen, fluorescence; Potency, µM (top dose mostly 28.5 µM), inactives show at the top dose activity change, negative = inhibition, most hits filed as inhibitors; 7% of 480 active; AID 2564;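 also: loss of thiazole orange fluorescence as the dye is displaced from duplex DNA; 0% = ThO with dsDNA and no compound and -100% = ThO without dsDNA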
# EndoIV counter = blocks E. coli endonuclease IV DNA cleavage. shares compounds with APE1 inh-1. E. coli Endo IV, fluorogenic AP-site DNA cleavage. Potency, µM (highest dose often 27.1 µM), for inactives: top-dose activity change, negative = inhibition, actives largely listed as inhibitors. 4% of 560 active. AID 2565;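 also: plate controls were uninhibited enzyme wells for no effect and no enzyme buffer wells for full effect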
# APE1 inh-2 = confirmation of inhibitors of human APE1 endonuclease. AID 2572. shares compounds with APE1 inh-1. Potency, µM (titrated, usually from 57.1 µM), for the others: at the highest dose activity change, negative = inhibition, hits mostly inhibitors. 44% of 750 active. purified APE1, fluorogenic abasic-site DNA cleavage; also: nearly all actives have a fitted effect of over 30% in size
# APE1 FP = displaces DNA from human APE1 in FP assay; APE1 binding to TAMRA-labelled double-stranded DNA, fluorescence polarization displacement; AID 2573; Potency, µM (top dose mostly 28.5 µM), for inactives: at the highest dose activity, negative = inhibition, hits mostly inhibitors; shares compounds with APE1 inh-1; 7% of 480 active
# The depositor's hits bear a star; i = inactive; ? = inconclusive; nt = no result shown; [ ] = dose if it differs, or a comment. Unless noted, calls follow the shape of the dose curve; as a rule, active = well fitted curve in the direction sought with a large enough effect; inconclusive = small, poorly fitted or top-dose-only effect, or another doubt; inactive = no such curve, though single readings can be large; an effect the other way counts as inactive or inconclusive. Unless noted, % is scaled to controls: 0 for no effect and ±100 for the full control effect; potency is read from the fitted curve at half-maximal effect.
SMILES,RECQ1 helicase,JMJD2E inh,L3MBTL1 inh,APE1 inh-1,BLM inh,APE1 dye cs,EndoIV counter,APE1 inh-2,APE1 FP
CCC(=O)N(CCC1(C(C)C)CCOC(C)(C)C1)Cc1ccco1 (centres undefined),1.1%,-5.0%,4.0%,-0.8%,-1.0%,nt,nt,nt,nt
Cn1c(=O)c2c(ncn2CC(=O)N/N=C/c2c[nH]c3ccccc23)n(C)c1=O,-5.9%,-0.4%,-10.6%,8.1%,-3.9%,nt,nt,?,nt
Cc1ccc(OCC(=O)NC2CC(C)(C)NC(C)(C)C2)cc1C,i,-15.8%,2.3%,0.9%,0.6%,nt,nt,nt,nt
O=C1CCC([N+](=O)[O-])C(c2cccc([N+](=O)[O-])c2)N1 (centres undefined),-3.6%,3.7%,nt,0.112µM*,0.4%,-6.6%,-0.9%,-5.1%[24.4 µM],-2.3%
CC[C@H](C)[C@H](NC(=O)[C@H](Cc1ccc(O)cc1)NC(=O)[C@H](Cc1cnc[nH]1)NC(=O)[C@H](CCCNC(=N)N)NC(=O)[C@H](CC(C)C)NC(=O)[C@H](C)NC(=O)[C@H](CO)NC(=O)[C@H](Cc1ccc(O)cc1)NC(=O)[C@H](Cc1ccc(O)cc1)NC(=O)[C@H](CCCNC(=N)N)NC(=O)[C@H](C)NC(=O)[C@H](CC(C)C)NC(=O)[C@H](CC(=O)O)NC(=O)[C@H](CCC(=O)O)NC(=O)[C@H](C)NC(=O)[C@@H]1CCCN1C(=O)[C@H](C)NC(=O)[C@H](CC(=O)O)NC(=O)[C@H](CCC(=O)O)NC(=O)CNC(=O)[C@@H]1CCCN1C(=O)[C@H](CC(N)=O)NC(=O)[C@H](CC(=O)O)NC(=O)[C@@H]1CCCN1C(=O)[C@H](CCCCN)NC(=O)[C@@H](N)CO)C(=O)N[C@@H](CC(N)=O)C(=O)N[C@@H](CC(C)C)C(=O)N[C@H](C(=O)N[C@H](C(=O)N[C@@H](CCCNC(=N)N)C(=O)N[C@@H](CCC(N)=O)C(=O)N[C@@H](CCCNC(=N)N)C(=O)N[C@@H](Cc1ccc(O)cc1)C(N)=O)[C@@H](C)O)[C@@H](C)CC,-0.8%,nt,nt,-3.0%,-11.1%,nt,nt,nt,nt
O=c1c2cc(Br)cc(Br)c2oc2nc3n(c(=O)c12)CCCS3,-7.0%,5.0%,nt,2.4%,-5.4%,nt,nt,nt,nt
COCCN=c1scc(-c2ccco2)n1/N=C/c1ccc(O)c(O)c1O,8.91µM*,22.4µM*,1.41µM*,8.91µM*,10µM*,11.2µM*,21.7%,4.47µM*,14.1µM*
O=C(Nc1cc(C(=O)Nc2ccc(S(=O)(=O)O)cc2S(=O)(=O)O)cc(C(=O)Nc2ccc(S(=O)(=O)O)cc2S(=O)(=O)O)c1)Nc1cc(C(=O)Nc2ccc(S(=O)(=O)O)cc2S(=O)(=O)O)cc(C(=O)Nc2ccc(S(=O)(=O)O)cc2S(=O)(=O)O)c1,-0.7%,?,nt,7.94µM*,?,nt,?,2.51µM*,nt
CCCCc1nc2sc3c(c2c(=O)n1NC(=O)c1ccco1)CC(C)(C)OC3,-0.4%,0.8%,-6.5%,6.1%,-1.1%,nt,nt,nt,nt
O=C(CSC1=NCCS1)N1CCCCCC1,-6.7%,3.2%,2.7%,3.0%,0.6%,nt,nt,nt,nt
Nc1cc(C(=O)O)ccc1Sc1ccccc1C(=O)O,28.4%,?,nt,?,6.2%,nt,nt,-10.5%,nt
CC(Cl)C(=O)NN=C(c1ccccc1)c1ccccc1 (centres undefined),i,-14.0%,4.8%,19.8%,-4.8%,nt,nt,nt,nt
O=C1CC(c2ccc(O)c(O)c2)Oc2cc(O)cc(O)c21 (centres undefined),?,28.2µM*,nt,12.6µM*,3.7%,-8.5%,30.1%,?,5.6%
COc1ccccc1NCc1nnc(SCC(=O)N/N=C/c2ccco2)n1-c1ccc(Cl)cc1Cl,11.4%,9.0%,-6.6%,4.1%,-3.8%,nt,nt,nt,nt
CC(=O)O[C@H]1CC2(C)[C@@H](C[C@@H](O)[C@H]3[C@@]4(C)CC[C@@H](O)[C@@H](C)[C@@H]4CC[C@@]32C)C1=C(CCC=C(C)C)C(=O)O (some centres undefined),-4.4%,6.2%,nt,-6.9%,nt,nt,-8.5%[57.1 µM],-25.4%,nt
O=[N+]([O-])c1ccc(/C([O-])=C(/C(=S)NCc2ccco2)[n+]2ccccc2)cc1,-8.1%,14.1µM*,?,8.91µM*,0.3%,0.9%,3.7%,?,?
Nc1ccc(/C=C/c2ccc(N)cc2S(=O)(=O)O)c(S(=O)(=O)O)c1,nt,nt,nt,nt,52.0%,nt,nt,nt,nt
Clc1ccc(N2N=C(c3cccs3)CC2c2ccco2)cc1 (centres undefined),-18.5%,?,134.5%,11.7%,-10.8%,nt,nt,-31.1%,nt
O=C1CCCC(O)=C1N=Nc1cccc(C(=O)O)c1,31.6µM*,?,8.91µM*,10µM*,-1.8%,0.2%,79.1%,12.6µM*,-14.2%
CCN(CC)S(=O)(=O)c1cccc(N=NC2=C(O)CCCC2=O)c1,?,-10.7%,-2.2%,-1.6%,-5.4%,nt,nt,nt,nt
CC(=O)Oc1cc(-c2coc3cc(OC(C)=O)c(OC(C)=O)c(OC(C)=O)c3c2=O)cc(OC(C)=O)c1OC(C)=O,1µM*,3.16µM*,nt,0.316µM*,11.2µM*,nt,20.6%[57.1 µM],1.12µM*,nt
COc1ccc(-c2oc3ccccc3c(=O)c2O)cc1,5.0%,?,nt,-2.0%,-3.8%,nt,nt,nt,nt
C=CCN1CCc2cc(O)c(O)cc2C(c2ccccc2)C1 (centres undefined),-8.1%,?,-14.0%,17.4%,nt,nt,nt,nt,nt
CC(C)C(C(=O)O)N1C(=O)/C(=C/C=C/c2ccco2)SC1=S (centres undefined),?,?,1.78µM*,1.58µM*,?,4.1%,21.6%,2.51µM*,-61.5%
O=c1c(OC2OC(CO)C(O)C(O)C2OC2OC(CO)C(O)C(O)C2O)c(-c2ccc(O)cc2)oc2cc(O)cc(O)c12 (centres undefined),10µM*,28.2µM*,nt,8.91µM*,-19.5%,1.1%,12.0%,?,-41.9%
SMILES,RECQ1 helicase,JMJD2E inh,L3MBTL1 inh,APE1 inh-1,BLM inh,APE1 dye cs,EndoIV counter,APE1 inh-2,APE1 FP
Cc1ccccc1NC(=O)CSc1nnc(-c2ccco2)c(-c2ccco2)n1,i,?,-90.0%,4.47µM*,0.8%,-23.7%,14.7%,15.8µM*,-8.3%
O=C(O)c1cc(O)c2c(c1)C(=O)c1cc(O)cc(O)c1C2=O,?,-19.0%,2.51µM*,25.1µM*,-5.6%,12.6µM*,?,14.1µM*,5.01µM*
O=C1c2ccc(O)c(O)c2C(=O)c2c(O)ccc(O)c21,31.6µM*,3.55µM*,nt,3.16µM*,-26.9%,nt,14.1µM*,3.98µM*,nt
COc1cc(/C=C2/NC(=O)NC2=O)cc(Br)c1OCc1ccc(C(=O)O)cc1,-1.2%,-25.0%,nt,?,-17.7%,nt,nt,?,nt
NC1=NC(=Nc2cccc(S(N)(=O)=O)c2)c2ccccc21,19.9%,4.0%,7.6%,2.9%,1.8%,nt,nt,nt,nt
COc1ccc(-c2ccc(SCC(=O)Nc3nccs3)nn2)cc1OC,i,-21.4%,-3.8%,9.8%,-0.5%,nt,nt,39.8µM*,nt
COc1ccc(-c2noc(CN3CCCCC3c3nccn3C)n2)cc1 (centres undefined),11.1%,2.4%,12.4%,16.3%,3.8%,nt,nt,nt,nt
Cn1c(=O)c(NCCc2ccccc2)c2c3c(cccc31)C(=O)c1ccccc1-2,10µM*,-7.1%,nt,31.6µM*,?,i,?,?,0.794µM*
CCOc1cc(CNc2ccc(N(C)C)cc2)cc(Br)c1OCC(=O)NC(C)(C)C,-14.9%,?,?,-8.9%,-21.0%,nt,nt,nt,nt
CCN(CC)CCNc1ccc(CO)c2sc3ccccc3c(=O)c12,-1.1%,-8.6%,-2.2%,?,82.8%,7.94µM*,-13.9%[57.1 µM],15.8µM*,-56.1%[57.1 µM]
CN(C)[C@H]1C(=O)C(C(=O)NCN2CCCC2)=C(O)[C@]2(O)C(=O)C3=C(O)c4c(O)cccc4[C@@](C)(O)[C@H]3C[C@@H]12,-21.5%[25.9 µM],11.2µM*,nt,nt,-13.4%[21.4 µM],5.2%,-8.9%,-10.9%[24.4 µM],?
O=C1c2ccccc2C(=O)c2c1ccc(O)c2O,?,14.1µM*,nt,?,-18.5%,?,90.8%[57.1 µM],?,-5.0%[57.1 µM]

# Assay outcomes (PubChem)
